Reference: PubChem BioAssay (NCATS)
Records with an inconclusive call do not appear. Active and inactive are the calls of the source. Unless noted, the call rests on the fitted dose curve; in most records, active means well fitted inhibition curve with a large enough effect; inconclusive means small, poorly fitted or top-dose-only effect; inactive means flat fitted curve, though single readings scatter.

Experiments:
[1] = AP1 Signaling Pathway (AID 357; active means well fitted curve in either direction with a large enough effect, not every such curve was filed as active;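 further: ME-180 reporter cells stimulated with EGF at its EC50 level; on the % scale 0 is the no-effect control and ±100 the full control effect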)
Method in brief: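 A ratiometric CCF4 readout (405 nm excitation; 460 and 530 nm emission) quantified AP-1-driven beta-lactamase in ME-180 cells after 5 h with compound and EC50 EGF; AC50 values were derived for activators and inhibitors.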

[2] = molecular target: Cytochrome P450 1A2 (Homo sapiens) (UniProt P05177); test: p450-cyp1a2 (AID 410; calls by dose curve; further: potency means the concentration at half of the fitted maximal effect;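 on activity change, negative = inhibition: -100% = full effect of reference inhibitor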)
Cytochrome P450 1A2 (Homo sapiens), sequence (P05177 whole entry, looked up): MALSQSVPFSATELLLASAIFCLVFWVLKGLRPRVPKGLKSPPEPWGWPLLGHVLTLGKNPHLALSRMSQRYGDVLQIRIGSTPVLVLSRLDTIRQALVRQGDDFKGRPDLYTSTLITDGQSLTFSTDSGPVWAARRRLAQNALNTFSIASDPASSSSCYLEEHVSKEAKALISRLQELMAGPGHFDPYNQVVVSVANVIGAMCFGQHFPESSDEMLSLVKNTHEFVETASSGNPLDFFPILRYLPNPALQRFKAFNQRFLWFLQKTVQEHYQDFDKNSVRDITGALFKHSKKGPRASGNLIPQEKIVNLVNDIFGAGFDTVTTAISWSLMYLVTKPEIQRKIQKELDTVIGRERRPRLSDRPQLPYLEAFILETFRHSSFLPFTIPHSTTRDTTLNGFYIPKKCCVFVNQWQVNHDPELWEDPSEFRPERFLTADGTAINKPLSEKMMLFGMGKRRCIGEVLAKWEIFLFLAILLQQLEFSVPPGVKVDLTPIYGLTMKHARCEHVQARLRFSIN
Method in brief: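 O-Demethylation of luciferin 6' methyl ether by human CYP1A2 is monitored as luciferase luminescence. Substrate sits at Km (100uM); enzyme is 20nM. Values are scaled to 57 uM furafylline as maximal inhibition.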

[3] = NFAT Signaling Pathway (AID 444; active means well fitted curve in either direction with a large enough effect, not every such curve was filed as active;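 further: carbachol stimulus at about its EC50 of 1 µM final; on the % scale 0 is the no-effect control and ±100 the full control effect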); details: Jurkat NFAT-bla M1, carbachol, beta-lactamase ratio, 5 h; at 17.2 µM (top of the series) unless noted
Method in brief: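 Jurkat cells carrying an NFAT-driven β-lactamase reporter and co-transfected muscarinic M1 receptor were treated with compound plus carbachol (1 uM final, an EC50 level) for 5 h at 37 °C. CCF4 loading followed for 1 h at RT; 460/530 nm ratio gave %activity.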

[4] = Stat Signaling Pathway (AID 446; active means well fitted curve in either direction with a large enough effect, not every such curve was filed as active;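 further: ME-180 cervical cancer cells given 40 pM IL-6 alongside compound; SIE-controlled beta-lactamase reporter measured as 460/530 nm FRET emission ratio; on the % scale 0 is the no-effect control and ±100 the full control effect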)
Method in brief: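 Overnight-plated ME-180 cells bearing a STAT Inducible Element beta-lactamase reporter; 5 h co-exposure to compound and 40 pM IL-6; values normalized to 300 pM IL-6 and 125 nM JAK inhibitor controls.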

[5] = molecular target: Glucocorticoid receptor (Homo sapiens) (UniProt P04150); test: GR-GFP Redistribution (AID 450;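 active means compounds whose dose series gives a full or clear partial fitted curve of increased nuclear translocation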; further: potency means the concentration at half of the fitted maximal effect); details: U2OS GR-GFP nuclear translocation, laser cytometry, 2 h
Glucocorticoid receptor (Homo sapiens), sequence (P04150 whole entry, looked up, the tested form may be a part): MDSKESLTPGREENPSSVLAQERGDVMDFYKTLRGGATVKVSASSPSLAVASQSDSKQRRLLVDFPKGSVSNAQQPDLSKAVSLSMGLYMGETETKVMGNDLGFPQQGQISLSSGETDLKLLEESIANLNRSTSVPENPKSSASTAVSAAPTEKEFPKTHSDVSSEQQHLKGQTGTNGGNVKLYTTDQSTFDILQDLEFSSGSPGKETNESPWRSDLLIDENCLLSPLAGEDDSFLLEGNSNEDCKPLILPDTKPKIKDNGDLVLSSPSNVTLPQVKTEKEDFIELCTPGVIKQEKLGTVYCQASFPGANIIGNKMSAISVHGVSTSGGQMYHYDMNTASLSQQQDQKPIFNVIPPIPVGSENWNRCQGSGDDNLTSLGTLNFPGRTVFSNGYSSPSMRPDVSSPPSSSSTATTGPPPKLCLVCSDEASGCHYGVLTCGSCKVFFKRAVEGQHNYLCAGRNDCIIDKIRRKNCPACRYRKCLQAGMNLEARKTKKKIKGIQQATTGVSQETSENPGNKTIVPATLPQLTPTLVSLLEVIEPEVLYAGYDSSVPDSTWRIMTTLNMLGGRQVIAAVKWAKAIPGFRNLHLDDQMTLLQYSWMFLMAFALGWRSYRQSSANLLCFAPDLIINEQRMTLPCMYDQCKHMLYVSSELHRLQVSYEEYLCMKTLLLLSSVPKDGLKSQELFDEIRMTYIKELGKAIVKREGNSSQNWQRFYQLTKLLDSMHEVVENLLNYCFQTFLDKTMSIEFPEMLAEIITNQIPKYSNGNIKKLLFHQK

[6] = molecular target: Glucocorticoid receptor (Homo sapiens) (UniProt P04150); test: GR-EFC Redistribution (AID 451; calls by dose curve; further: potency means the concentration at half of the fitted maximal effect); details: CHO-K1 GR-EFC translocation, beta-gal luminescence, 2 h
Method in brief: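 CHO-K1 cells stably expressing nuclear-localized β-gal enzyme acceptor and GR fused C-terminally to the enzyme donor fragment; ligand-driven nuclear translocation restores β-gal by complementation. Compounds titrated up to 46 uM final, 2 h at 37 °C; luminescence read.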

[7] = molecular target: Mitogen-activated protein kinase 10 (Mus musculus) (UniProt Q61831); test: JNK3 AlphaScreen Assay (AID 530; active means well fitted curve in either direction with a large enough effect, not every such curve was filed as active;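 further: kinase came from lysate of stimulated human HepG2 cells; signal reports phosphorylation of biotinylated GST-cJun 1-79 at Ser73 with 10 µM ATP; on the % scale 0 is the no-effect control and ±100 the full control effect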)
Method in brief: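 Phosphorylation of biotinylated GST-cJun(1-79) at Ser73 is measured by AlphaScreen proximity luminescence. Enzyme is JNK3 in HepG2 lysates activated with interleukin-1beta and tumor necrosis factor alpha; ATP is 10 uM final.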

[8] = molecular target: 3',5'-cyclic-AMP phosphodiesterase 4B (Homo sapiens) (UniProt Q07343); test: qHTS Assay for Inhibitors of PDE-IV (AID 607; active means well fitted activation curve with a large enough effect in the main read-out, with a control signal flat, not every such curve was filed as active; further: % of control where 0% means no effect)
3',5'-cyclic-AMP phosphodiesterase 4B (Homo sapiens), sequence (Q07343 whole entry, looked up): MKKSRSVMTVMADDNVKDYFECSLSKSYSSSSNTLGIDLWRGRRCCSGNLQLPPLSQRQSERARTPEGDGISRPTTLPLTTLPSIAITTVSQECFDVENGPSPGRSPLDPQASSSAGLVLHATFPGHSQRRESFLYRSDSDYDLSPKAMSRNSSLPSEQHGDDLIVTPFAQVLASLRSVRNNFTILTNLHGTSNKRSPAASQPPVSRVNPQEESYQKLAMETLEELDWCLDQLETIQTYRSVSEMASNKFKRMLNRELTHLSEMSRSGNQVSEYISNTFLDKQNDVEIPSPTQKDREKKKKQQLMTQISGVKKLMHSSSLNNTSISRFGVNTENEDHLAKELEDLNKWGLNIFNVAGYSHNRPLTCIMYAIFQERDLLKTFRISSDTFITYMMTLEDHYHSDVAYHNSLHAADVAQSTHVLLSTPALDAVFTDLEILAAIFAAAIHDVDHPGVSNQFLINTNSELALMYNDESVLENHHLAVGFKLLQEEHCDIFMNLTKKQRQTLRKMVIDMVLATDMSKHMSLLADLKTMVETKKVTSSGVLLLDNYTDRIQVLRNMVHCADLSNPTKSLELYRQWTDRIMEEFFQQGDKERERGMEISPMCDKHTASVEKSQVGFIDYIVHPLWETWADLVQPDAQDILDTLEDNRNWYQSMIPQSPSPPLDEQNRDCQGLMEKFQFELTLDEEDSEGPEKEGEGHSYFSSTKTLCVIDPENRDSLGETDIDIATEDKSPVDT
Method in brief: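 Live HEK293 cells with a modified cyclic nucleotide-gated (CNG) channel report intracellular cAMP via membrane-potential dye fluorescence (ex 535/em 590 nm). Endogenous PDE-IV was targeted. Compounds were tested at up to 22.9 uM final; RO 20-1724 100 uM served as control.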

[9] = qHTS Assay for Lipid Storage Modulators (AID 1519; calls by dose curve); details: Drosophila S3 cells, BODIPY lipid droplet/cell ratio, laser cytometry, cells loaded with oleic acid
Method in brief: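 Cells seeded at 5,000 per well were treated with compounds over a concentration series and loaded with oleic acid (400 uM, as added). Lipid droplet fluorescence (488 nm excitation, 500-530 nm channel) was read by laser-scanning cytometry and normalized to 20 uM Triacsin C.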

[10] = molecular target: Ubiquitin carboxyl-terminal hydrolase 1 (Homo sapiens) (UniProt O94782); test: Inhibitors of USP1/UAF1: Pilot qHTS (AID 504865);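 further: rhodamine fluorescence freed from ubiquitin-rhodamine substrate followed over time; top concentration of the series differs between compounds; on the % scale 0 is the no-effect control and ±100 the full control effect; nearly all actives have a fitted effect of over 35% in size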
Ubiquitin carboxyl-terminal hydrolase 1 (Homo sapiens), sequence (O94782 whole entry, looked up): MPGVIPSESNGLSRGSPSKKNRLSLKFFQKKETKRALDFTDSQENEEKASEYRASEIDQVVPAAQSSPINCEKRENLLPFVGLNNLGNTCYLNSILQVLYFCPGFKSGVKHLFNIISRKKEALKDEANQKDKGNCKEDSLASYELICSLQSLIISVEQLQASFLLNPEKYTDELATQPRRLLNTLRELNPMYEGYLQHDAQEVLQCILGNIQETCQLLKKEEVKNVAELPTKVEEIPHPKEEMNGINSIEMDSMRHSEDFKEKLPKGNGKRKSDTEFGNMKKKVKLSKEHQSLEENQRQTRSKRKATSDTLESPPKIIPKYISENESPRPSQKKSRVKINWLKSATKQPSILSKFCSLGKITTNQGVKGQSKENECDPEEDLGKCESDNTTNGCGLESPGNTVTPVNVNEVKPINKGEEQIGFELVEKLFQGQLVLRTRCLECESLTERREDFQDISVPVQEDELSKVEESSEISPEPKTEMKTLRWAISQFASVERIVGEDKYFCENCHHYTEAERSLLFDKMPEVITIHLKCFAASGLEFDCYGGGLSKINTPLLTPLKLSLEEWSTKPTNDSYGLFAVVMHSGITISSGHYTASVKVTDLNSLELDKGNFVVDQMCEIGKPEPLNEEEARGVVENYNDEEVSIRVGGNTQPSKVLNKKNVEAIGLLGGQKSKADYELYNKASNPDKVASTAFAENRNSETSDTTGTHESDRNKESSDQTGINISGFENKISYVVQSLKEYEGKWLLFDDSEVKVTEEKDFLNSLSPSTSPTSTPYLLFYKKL
Method in brief: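 USP1/UAF1 complex at 1 nM preincubated 15 min at room temperature with compound, then Ub-Rho substrate added at 150 nM final. Fluorescence (480/540 nm) read kinetically in 50 mM HEPES pH 7.8, 0.5 mM EDTA, 1 mM TCEP, 0.1 mg/ml BSA, 0.01% Tween-20.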

[11] = qHTS profiling for inhibitors of Plasmodium falciparum proliferation (AID 504749); further: potency means the concentration at half of the fitted maximal effect;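 on activity, negative = inhibition: 0% = DMSO vehicle and full inhibition = artemisinin control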; on all read-outs here: nearly all actives have a fitted effect of over 60% in size; details: P. falciparum in erythrocytes, SYBR Green DNA, 72 h; for activity, negative = inhibition: at 12.8 µM (top of the series)
Method in brief: (§1)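 Quantitative HTS: compounds pinned into medium, infected erythrocytes added (0.3% parasitemia, 2.5% hematocrit), 72 h culture at 37 C under 5% CO2. Saponin/Triton lysis with SYBR Green I, overnight RT, then fluorescence read.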

C2A = test: as above; details: P. falciparum in erythrocytes, SYBR Green DNA, 72 h; series mostly up to 12.8 µM
Method in brief: as §1

CP217 = test: as above; details: P. falciparum in erythrocytes, SYBR Green DNA, 72 h; series mostly up to 12.8 µM
Method in brief: as §1

CP238 = test: as above; details: P. falciparum in erythrocytes, SYBR Green DNA, 72 h; series mostly up to 12.8 µM
Method in brief: as §1

CP250 = test: as above; details: P. falciparum in erythrocytes, SYBR Green DNA, 72 h; series mostly up to 12.8 µM
Method in brief: as §1

CP256 = test: as above; details: P. falciparum in erythrocytes, SYBR Green DNA, 72 h; series mostly up to 12.8 µM
Method in brief: as §1

FAB9 = test: as above; details: P. falciparum in erythrocytes, SYBR Green DNA, 72 h; series mostly up to 12.8 µM
Method in brief: as §1

JCK = test: as above; details: P. falciparum in erythrocytes, SYBR Green DNA, 72 h; series mostly up to 12.8 µM
Method in brief: as §1

SC27B = test: as above; details: P. falciparum in erythrocytes, SYBR Green DNA, 72 h; series mostly up to 12.8 µM
Method in brief: as §1

[12] = molecular target: Luciferin 4-monooxygenase (Photinus pyralis) (UniProt P08659); test: Biochemical firefly luciferase enzyme assay for NPC (AID 624030);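 further: purified P. pyralis luciferase at 10 nM with luciferin and ATP substrate; 0% = DMSO and -100% = full luciferase inhibition by PTC124 control; nearly all actives have a fitted effect of over 70% in size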
Luciferin 4-monooxygenase (Photinus pyralis), sequence (P08659 whole entry, looked up): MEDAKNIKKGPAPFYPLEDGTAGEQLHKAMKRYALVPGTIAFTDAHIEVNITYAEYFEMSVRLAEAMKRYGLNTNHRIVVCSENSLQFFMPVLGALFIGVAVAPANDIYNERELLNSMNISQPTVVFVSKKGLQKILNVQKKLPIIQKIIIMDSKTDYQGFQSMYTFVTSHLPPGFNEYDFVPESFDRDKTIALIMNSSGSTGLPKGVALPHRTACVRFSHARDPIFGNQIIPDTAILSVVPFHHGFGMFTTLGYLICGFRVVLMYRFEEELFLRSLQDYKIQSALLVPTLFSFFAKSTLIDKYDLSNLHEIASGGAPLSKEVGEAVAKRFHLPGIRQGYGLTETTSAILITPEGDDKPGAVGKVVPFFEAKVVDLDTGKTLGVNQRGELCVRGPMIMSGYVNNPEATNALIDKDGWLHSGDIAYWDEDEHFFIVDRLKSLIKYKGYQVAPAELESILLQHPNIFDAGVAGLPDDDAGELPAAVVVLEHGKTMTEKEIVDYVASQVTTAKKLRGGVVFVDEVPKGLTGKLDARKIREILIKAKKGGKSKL
Method in brief: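 Counter-screen for direct inhibition of the luciferase enzyme by approved-drug library compounds, run at 10 nM enzyme in 50 mM Tris acetate (final). Luminescence was read within 5 min of enzyme-buffer addition and normalized to PTC124 versus DMSO (0%).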

[13] = measured here: cell count channel max response
[14] = measured here: lipid channel max response

CC(C)(C)CC(C)(C)c1ccc(OCOCCOCCO)c(Cc2cc(C(C)(C)CC(C)(C)C)cc(Cc3cc(C(C)(C)CC(C)(C)C)ccc3OCOCCOCCO)c2OCOCCOCCO)c1
-15.2%: max response [9, 14]
inactive: outcome [1] | Potency [2] | activity change, negative = inhibition [3] -20.3% | outcome [4] | Potency [5] > 20.6 µM | Potency [6] > 20.6 µM | Potency [7] | outcome [8] | activity change, negative = inhibition ([9]; at 25.7 µM (top of the series)) -6.93%
-10.1%: max response [9, 13]

C#C[C@]1(O)CC[C@@H]2[C@H]3CCc4cc(OC)ccc4[C@@H]3CC[C@@]21C
-15.5%: max response [9, 13]
inactive: outcome [1] | activity change, negative = inhibition [3] -23.4% | outcome [4] | Potency [5] > 20.6 µM | Potency [6] > 20.6 µM | Potency [7] | outcome [8] | activity change, negative = inhibition ([9]; at 25.7 µM (top of the series)) -2.31% | Potency [10]
-16.7%: max response [9, 14]
active: Potency [2] 0.501 µM

COCC(=O)Nc1c(I)c(C(=O)NC[C@@H](O)CO)c(I)c(C(=O)N(C)C[C@@H](O)CO)c1I
-5.27%: max response [9, 13]
-9.01%: max response [9, 14]
inactive: outcome [1] | Potency [2] | activity change, negative = inhibition [3] 3.09% | outcome [4] | outcome [8] | activity change, negative = inhibition ([9]; at 25.7 µM (top of the series)) -0.947% | activity, negative = inhibition ([11]; parasite line A) -0.503% | activity, negative = inhibition ([11]; parasite line B) -0.0954% | Potency (C2A) | Potency (CP217) | Potency (CP238) | Potency (CP250) | Potency (CP256) | Potency (FAB9) | Potency (JCK) | Potency (SC27B)

CCC[C@@H]1O[C@@H]2C[C@@H]3[C@H]4CCC5=CC(=O)C=C[C@@]5(C)[C@H]4[C@H](O)C[C@@]3(C)[C@@]2(C(=O)CO)O1
active: Potency ([11]; parasite line A) 11.2 µM | Potency ([11]; parasite line B) 11.2 µM | Potency (CP217) 10 µM | Potency (CP250) 11.2 µM | Potency (CP256) 11.2 µM
4.44%: max response [9, 13]
-2.78%: max response [9, 14]
inactive: outcome [1] | Potency [2] | activity change, negative = inhibition [3] -1.55% | outcome [4] | Potency [7] | outcome [8] | activity change, negative = inhibition ([9]; at 25.7 µM (top of the series)) -3% | Potency [10]

C[C@@H]1CCc2cc(F)cc3c(=O)c(C(=O)O)cn1c23
active: Potency [2] 12.6 µM
-3%: max response [9, 13]
inactive: outcome [1] | activity change, negative = inhibition [3] 7.91% | outcome [4] | Potency [5] > 20.6 µM | Potency [6] > 20.6 µM | Potency [7] | outcome [8] | activity change, negative = inhibition ([9]; at 25.7 µM (top of the series)) -0.0799% | Potency [10]
-1.83%: max response [9, 14]

O=C(O)[C@@H](O)[C@@H](O)[C@@H](O)[C@@H](O)C(=O)O (tested in a mixture with another compound)
inactive: outcome [1] | Potency [2] | activity change, negative = inhibition [3] -16.6% | outcome [4] | Potency [7] | outcome [8] | activity change, negative = inhibition ([9]; at 25.7 µM (top of the series)) -0.616%
-7.78%: max response [9, 14]
-10.9%: max response [9, 13]

CC(=O)C[C@H](c1ccc([N+](=O)[O-])cc1)c1c(O)c2ccccc2oc1=O
-11.4%: max response [9, 13]
inactive: outcome [1] | Potency [2] | activity change, negative = inhibition [3] -1.36% | outcome [4] | Potency [7] | outcome [8] | activity change, negative = inhibition ([9]; at 25.7 µM (top of the series)) 3.15% | Potency [10] | Potency [12] | activity, negative = inhibition ([11]; parasite line A) 7.55% | activity, negative = inhibition ([11]; parasite line B) 3.6% | Potency (C2A) | Potency (CP217) | Potency (CP238) | Potency (CP250) | Potency (CP256) | Potency (FAB9) | Potency (JCK) | Potency (SC27B)
-10.7%: max response [9, 14]

CCN1CCN(C(=O)N[C@H](C(=O)N[C@@H]2C(=O)N3[C@@H]2SC(C)(C)[C@@H]3C(=O)O)c2ccccc2)C(=O)C1=O
-7.68%: max response [9, 14]
-7.94%: max response [9, 13]
inactive: outcome [1] | Potency [2] | outcome [4] | Potency [7] | outcome [8] | activity change, negative = inhibition ([9]; at 25.7 µM (top of the series)) 0.264% | Potency [10]

COC(=O)C1=C(C)NC(C)=C(C(=O)OC(C)C)[C@H]1c1cccc2nonc12
inactive: outcome [1] | outcome [4] | Potency [5] > 20.6 µM | Potency [6] > 20.6 µM | Potency [7] | outcome [8] | activity change, negative = inhibition ([9]; at 25.7 µM (top of the series)) -0.0066% | Potency [12] | Potency (C2A) | Potency (CP217) | Potency (CP238) | Potency (CP250) | Potency (CP256) | Potency (FAB9) | Potency (JCK)
active: Potency [2] 12.6 µM
-22.3%: max response [9, 14]
-21.2%: max response [9, 13]

C[C@]12CC[C@@H]3C(=CCc4cc(O)ccc43)[C@@H]1CCC2=O
active: Potency [2] 10 µM
inactive: outcome [1] | activity change, negative = inhibition [3] 1.57% | Potency [5] > 20.6 µM | Potency [6] > 20.6 µM | Potency [7] | outcome [8] | activity change, negative = inhibition ([9]; at 25.7 µM (top of the series)) -4.32%
-14.4%: max response [9, 13]
-15.4%: max response [9, 14]

NCc1ccccc1CC(=O)N[C@@H]1C(=O)N2C(C(=O)O)=C(CSc3nnnn3CC(=O)O)CS[C@@H]12
-14.4%: max response [9, 13]
-13.9%: max response [9, 14]
inactive: outcome [1] | Potency [2] | outcome [4] | Potency [5] > 20.6 µM | Potency [6] > 20.6 µM | Potency [7] | outcome [8] | activity change, negative = inhibition ([9]; at 25.7 µM (top of the series)) -0.0833% | activity, negative = inhibition ([11]; parasite line A) 1.91% | activity, negative = inhibition ([11]; parasite line B) -4.65% | Potency (C2A) | Potency (CP217) | Potency (CP238) | Potency (CP250) | Potency (CP256) | Potency (FAB9) | Potency (JCK) | Potency (SC27B)

COc1ccc2c3c([nH]c2c1)[C@@H]1C[C@@H]2[C@@H](C[C@H](O)[C@H](OC)[C@H]2C(=O)O)CN1CC3
inactive: outcome [1] | Potency [2] | outcome [4] | Potency [5] > 20.6 µM | Potency [6] > 20.6 µM | Potency [7] | outcome [8] | activity change, negative = inhibition ([9]; at 25.7 µM (top of the series)) -2.35% | Potency [10]
-18.6%: max response [9, 13]
-20%: max response [9, 14]

CN(C)c1ccc(-c2nccc(NCc3ccccc3)n2)cc1
inactive: outcome [1] | outcome [4] | Potency [5] > 46 µM | Potency [6] > 46 µM | Potency [7] | activity change, negative = inhibition ([9]; at 57.5 µM (top of the series)) 2.02% | Potency [10]
active: Potency [2] 1.26 µM
-4.09%: max response [9, 13]
-1.11%: max response [9, 14]
